Only some compounds are listed: those with a hit (about 10% of all), similar ones and a draw of the others.
3T3 cytotox: NIH 3T3 cell cytotoxicity | actives 4.3% (n = 94,000) | Potency, µM (titrated, usually from 96.7 µM), for the others: top-dose activity change, negative = cytotoxicity, hits mostly inhibitors | NIH 3T3 viability, CellTiter-Glo ATP luminescence, 48-72 h; note: nearly all actives have a fitted effect of over 55% in size
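Viability of NIH 3T3 cells after 48 or 72 hr compound treatment at 37 °C was assessed by CellTiter-Glo, with luminescence imaged following a 10 min room-temperature step.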
NPR1 antag: antagonists of human natriuretic peptide receptor Npr1; P16066; HEK293 hNpr1 GloSensor cGMP, ANP-stimulated luminescence; Potency, µM (highest dose often 46.3 µM), for inactives: at the highest dose activity change, negative = inhibition, usual class: inhibitors; actives 1.6% (n = 76,000); calls by dose curve; note: nearly all actives have a fitted effect of over 60% in size
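Compound pre-incubated 30 min at room temperature on GloSensor-loaded HEK293 cells stably carrying hNpr1 and the pGS-40F cGMP biosensor. Stimulation uses hNppA at 0.1 nM final; luminescence is taken at baseline and 20 min post-agonist.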
Luciferase inh: Photinus pyralis luciferase inhibition | purified P. pyralis luciferase, luminescence, biochemical | Potency, µM (top dose mostly 115 µM), actives largely listed as inhibitors | actives 2.5% (n = 76,000) | AID 1347043; note: nearly all actives have a fitted effect of over 65% in size
Target sequence (P08659 whole entry, looked up): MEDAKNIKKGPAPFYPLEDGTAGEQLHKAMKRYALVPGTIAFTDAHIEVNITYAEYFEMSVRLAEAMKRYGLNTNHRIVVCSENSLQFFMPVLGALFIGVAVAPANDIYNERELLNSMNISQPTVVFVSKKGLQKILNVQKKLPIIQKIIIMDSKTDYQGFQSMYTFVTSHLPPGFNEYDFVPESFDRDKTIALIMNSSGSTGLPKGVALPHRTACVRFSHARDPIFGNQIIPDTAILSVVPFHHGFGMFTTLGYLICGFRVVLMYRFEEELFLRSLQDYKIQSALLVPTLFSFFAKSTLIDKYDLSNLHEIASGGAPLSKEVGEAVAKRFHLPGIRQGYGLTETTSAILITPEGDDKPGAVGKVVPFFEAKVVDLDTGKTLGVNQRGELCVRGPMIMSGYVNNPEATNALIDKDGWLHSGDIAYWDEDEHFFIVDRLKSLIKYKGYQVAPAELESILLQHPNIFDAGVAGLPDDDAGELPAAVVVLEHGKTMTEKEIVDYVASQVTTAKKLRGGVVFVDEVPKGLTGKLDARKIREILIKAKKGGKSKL
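Biochemical qHTS: compound (6-point titration) added to 10uM D-luciferin plus 10uM ATP in Tris acetate pH 7.5 buffer with Mg, Tween-20 and BSA, then purified enzyme at 10nM; light output imaged.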
HEK293 tox: cytotoxic compounds in HEK 293 cells; AID 1345083; Potency, µM (doses to about 115 µM), for inactives: at the top dose activity change, negative = cytotoxicity, usual class: inhibitors; HEK 293 viability, ATP luminescence (CellTiter-Glo), 48-72 h; actives 6.6% (n = 94,000); note: nearly all actives have a fitted effect of over 60% in size
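Viability of HEK 293 cells, plated at 250 cells/well, was judged by cellular ATP after compound treatment for 48 or 72 hr. Luminescence was imaged 10 min after CellTiter-Glo addition at room temperature.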
GPT2 inhibitor: GPT2 alanine aminotransferase inhibition; Recombinant GPT2, coupled pyruvate oxidase/HRP Amplex Red fluorescence; Potency, µM (top dose mostly 57.7 µM), for the others: at the top dose activity change, negative = inhibition, hits mostly inhibitors; actives 0.25% (n = 100,000); note: nearly all actives have a fitted effect of over 60% in size
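Fluorescence read-out: pyruvate from GPT2 turnover coupled to pyruvate oxidase, HRP and Amplex Red (0.2mM ThPP, 0.2U/mL PO and HRP, 50uM Amplex final). Substrates 250uM a-KG, 2mM L-alanine; enzyme 10ng/uL; 30 min RT.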
Active calls of the source: *; i = inactive; u = inconclusive; x = no result given; [ ] = dose if it differs, or a comment. Unless noted, calls come from the whole dose curve; as a rule, active = well fitted curve in the direction sought with a large enough effect; inconclusive = small, poorly fitted or top-dose-only effect, or another doubt; inactive = no such curve, though single readings can be large; an effect the other way counts as inactive or inconclusive. % is set by controls: 0 for no effect and ±100 for the full control effect; potency is the fitted concentration of half-maximal effect.

SMILES	3T3 cytotox	NPR1 antag	Luciferase inh	HEK293 tox	GPT2 inhibitor
CNC(=O)CCn1ncc2cc(OCc3ccccc3-c3cc(Cl)ccc3OC)ccc21	u	-11%	i	u	u
COc1ccc(CN2CC3(COCC2=O)CN(c2ccccc2)C3)cc1F	u	-18%[70.6 µM]	i	u	i
COCCN[C@@H]1C[C@@H]2c3[nH]c4ccccc4c3C[C@@H](C(=O)OC)N2[C@H](c2ccc(F)c(F)c2)C1	25µM*	u	i	22µM*	-8%
Cc1ccc(OC2(C(=O)NCC3COc4ccccc4O3)CCNCC2)cc1 (centres undefined)	32µM*	4%	i	35µM*	i
COCCc1nncn1C1CCN(C(=O)c2ccc(C)s2)CC1	i	-1%	i	5%	i
O=C(c1ncccc1O)N1CCCC(CCc2cccc(C(F)(F)F)c2)C1 (centres undefined)	u	-19%	i	u	-10%[11.5 µM]
Cc1ccc(CN2CC(Oc3ccccc3C(=O)NCc3ccccc3)C2)o1	u	-10%	i	u	i
COc1ccc(OCC2CN(Cc3cccc(F)c3)S(=O)(=O)c3cnccc3O2)cc1 (centres undefined)	u	x	x	u	i
Cc1ccc(-c2noc([C@@H]3C[C@@H](O)CN3C3CCCCC3)n2)cc1F	-29%[174 µM]	3%[70.6 µM]	50µM*	-20%[172 µM]	-12%[88.5 µM]
C#CCNC(=O)c1cn2cc(-c3cccc(OC)c3)sc2n1	u	x	x	u	-1%[88.5 µM]
NC(=O)c1cc(-c2ccccc2F)cc2c1OCCN2Cc1cccnc1	u	-18%[70.6 µM]	i	u	-1%[88.5 µM]
O=C(Nc1ccc(Cl)cc1Cl)c1ccc2ccnn2c1	-21%[138 µM]	-5%[70.6 µM]	2.8µM*	u	2%[88.5 µM]
CN1C[C@@H](NC(=O)c2cccs2)C[C@H]1c1nc(-c2ccc(F)cc2)no1	u	-30%[70.6 µM]	i	89µM*	-6%[88.5 µM]
COc1cccc(N2C(=O)NC(=NC3CCCCC3)C23CCN(Cc2ccccc2)C3)c1 (centres undefined)	-16%	x	x	-7%	i
CCc1ccc(NC(=O)c2ccc3c(c2)N(CC)C2CCCCCN2C3=O)cc1 (centres undefined)	28µM*	-9%	u	18µM*	i
O=C(N[C@@H]1CN(Cc2cccc(F)c2)C[C@H]1CO)c1ccccc1	u	5%	i	7.1µM*	1%
CNC(=O)c1cc(-c2ccc([S+](C)(=O)[O-])cc2)cc2c1OCCN2Cc1cccnc1	8.9µM*	-4%[70.6 µM]	i	-23%[172 µM]	u
NC(=O)c1cccnc1N1CCC(n2cc(-c3ccccc3Cl)nn2)CC1	-24%	-9%	i	79µM*	u
O=C(NCc1cccnc1)c1cn2cc(-c3ccc(C(F)(F)F)cc3)sc2n1	u	x	x	20µM*	i
COC(=O)C1=C(C)N=C2SC=C(CC(=O)NCCc3ccccc3)N2C1c1cccc(OC)c1 (centres undefined)	u	-16%	i	45µM*	-14%
Cc1nc2cccnc2n1CC1CCCN(S(=O)(=O)c2cccc(Br)c2)C1 (centres undefined)	u	u	i	45µM*	i
COCCOCc1nc(C2CCN(C(=O)NC3CCCCC3)CC2)no1	i	0%	i	-4%	i
c1ccc(CCN2CCNc3cc(N4CCN(c5ccccn5)CC4)ncc3C2)cc1	28µM*	-4%[70.6 µM]	i	50µM*	-3%[88.5 µM]
COC(=O)[C@@H]1Cc2c([nH]c3ccccc23)[C@H]2C[C@@H](NCCN(C)C)C[C@@H](c3cccc(Cl)c3)N21	4.5µM*	-14%	u	6.3µM*	-2%
O=C(C1CCCCC(=O)N1Cc1ccccc1)N1CCc2ccccc2C1 (centres undefined)	u	-10%	i	u	4%
Cc1cccc(-c2cccc(CN3CCC(N[S+](=O)([O-])c4c(C)noc4C)CC3)c2)c1	32µM*	x	x	28µM*	-12%
Clc1ccccc1C1(c2ccnc(NC3CC3)n2)CCNCC1	u	-10%	i	u	i
COc1ccc(-c2cn3c(n2)CO[C@@H](CNC(=O)C2CCCC2)C3)cc1	-6%[138 µM]	-4%[70.6 µM]	28µM*	-17%[172 µM]	-3%[88.5 µM]
CCOC(=O)c1ccc(O)c(O)c1	x	x	x	x	28µM*
COc1ccc(F)c(-c2nc(CN3CCN(S(N)(=O)=O)CC3)c(C)o2)c1	-25%	-5%	i	u	-32%

Bioassay records: PubChem BioAssay, National Center for Advancing Translational Sciences (NCATS)
